Laboratory results reported in PubChem BioAssay (Tox21).
Results filed as inconclusive are left out. Entries that show only a call come without a potency. Activity calls are given as the source filed them. Calls come from the whole dose curve; as a rule, active = well fitted cell-killing curve with a large enough effect in the repeat runs; inconclusive = weak or mixed curves; inactive = no such curve, though single readings can be large or run the other way.

Assay: qHTS assay to identify small molecule antagonists of the androgen receptor (AR) signaling pathway - cell viability counter screen (AID 743033; note: nearly all actives have a fitted effect of over 45% in size)
Conditions: AR-bla HEK293 viability, CellTiter-Glo luminescence, 16 h; series mostly up to 58.5 µM
Description: National Center for Advancing Translational Sciences [NCATS]
NIH Chemical Genomics Center [NCGC]
U.S. Environmental Protection Agency [EPA]
National Institutes of Environmental Health Sciences [NIEHS]
National Toxicology Program [NTP]
U.S. Food and Drug Administration [FDA]
Androgen receptor (AR), a nuclear hormone receptor, plays a critical role in AR-dependent prostate cancer and other androgen related diseases. Endocrine disrupting chemicals (EDCs) and their interactions with steroid hormone receptors like AR may cause disruption of normal endocrine function as well as interfere with metabolic homeostasis, reproduction, developmental and behavioral functions. To identify the compounds that inhibit AR signaling, GeneBLAzer AR-UAS-bla-GripTite cell line (Invitrogen, Carlsbad, CA, USA) containing a beta-lactamase reporter gene under control of an Upstream Activator Sequence (UAS) stably integrated into HEK293 cells was used to screen the Tox21 10K compound library. The cytotoxicity of the Tox21 compound library against the AR-bla cell line was tested in parallel by measuring the cell viability using CellTiter-Glo assay in the same wells.
Tox21 Assay Protocol Summary:
AR-bla cells were dispensed at 2,000 cells/5 uL of assay medium per well into black wall/clear-bottom 1536-well plates using a Multidrop Combi (ThermoFisher Scientific, Waltham, MA) dispenser. After the assay plates were incubated at a 37C and 5% CO2 for 4 hr, 23 nL of compounds dissolved in DMSO, positive controls or DMSO only was transferred to the assay plate by a Pintool station (Kalypsys, San Diego, CA), followed by addition of 1 uL of agonist (R1881) in culture medium using a Bioraptr Flying Reagent Dispenser (FRD) workstation (Beckman Coulter, Indianapolis, IN, USA). The plates were incubated at a 37C and 5% CO2 for 16 h. After 1 uL of LiveBLAzerTM B/G FRET substrate was added using a Bioraptr FRD, the plates were incubated at room temperature for 2 h and fluorescence intensity was measured by an Envision plate reader (PerkinElmer, Shelton, CT). For cell viability readout that measures cytotoxicity, 4 ul/well of CellTiter-Glo reagent was added into the assay plates using a Bioraptr FRD. After 30 min incubation at room temperature, the luminescence intensity in the plates was measured using a ViewLux (PerkinElmer) plate reader.
Potency is the fitted concentration of half-maximal effect.

Row | SMILES | Potency
1 | N#Cc1c(F)cccc1F | inactive
2 | CNCC[C@@H](Oc1ccccc1C)c1ccccc1 | inactive
3 | Cc1ccc(C)o1 | inactive
4 | CC1CCc2cc(F)cc3c(=O)c(C(=O)O)cn1c23 (stereo not given) | inactive
5 | CN1CCC(=C2c3ccccc3C=Cc3ccccc32)CC1 | inactive
6 | NC(N)=NN=C(/C=C/c1ccc([N+](=O)[O-])o1)/C=C/c1ccc([N+](=O)[O-])o1 | 9.52 µM (active)
7 | S=C(S)NCCNC(=S)S | inactive
8 | Nc1nc(CC(=O)O)cs1 | inactive
9 | O=C(NS(=O)(=O)/C=C/c1cccs1)c1ccc(F)cc1Br | inactive
10 | O=C(Cl)c1c(Cl)cccc1Cl | inactive
11 | O=C(Nc1ccccc1)OCC(CN1CCCCC1)OC(=O)Nc1ccccc1 (stereo not given) | inactive
12 | CCN(CC)CCc1nc(-c2ccccc2)no1 | inactive
13 | C=Cc1c(C)c2cc3[nH]c(cc4nc(cc5nc(cc1[nH]2)C(C)=C5CCC(=O)O)C(CCC(=O)O)=C4C)c(C)c3C=C | inactive
14 | Cc1cc(C)c(S(=O)(=O)O)cc1N=Nc1cc(S(=O)(=O)O)c2ccccc2c1O | inactive
15 | COC(=O)C(C)=O | inactive
16 | CC1=CCC(C(C)C)C=C1 (stereo not given) | inactive
17 | Oc1ccc(C(O)CNCCCCCCNCC(O)c2ccc(O)c(O)c2)cc1O (stereo not given) | inactive
18 | CN(C)C/C=C(/c1ccc(Br)cc1)c1cccnc1 | inactive
19 | CC/C(=C\C(=N/O)C(N)=O)C(C)[N+](=O)[O-] (stereo not given) | inactive
20 | CN(C)CCCNCCCN | inactive

Row | SMILES | Potency
21 | CC[C@H](C)[C@@H](C(=O)O)n1sc2ccccc2c1=O | inactive
22 | O=C(O)Cn1c(C(=O)Nc2nc(-c3ccccc3Cl)cs2)cc2ccccc21 | inactive
23 | O=C(O)Cc1sc(-c2ccccc2)nc1-c1ccc(Cl)cc1 | inactive
24 | Cc1ncsc1CCO | inactive
25 | O=C(CCN1CCN2CCCC2C1)N1c2ccccc2Sc2ccc(Cl)cc21 (stereo not given) | inactive
26 | CCCCOC(=O)/C=C\C(=O)OCCCC | inactive
27 | O=S(=O)(O)c1ccc(O)c2ncccc12 | inactive
28 | Cc1ccc2c(ccc3ccccc32)c1 | inactive
29 | CCCCCCCCCC(=O)OCC | inactive
30 | COc1ccccc1OC(=O)Oc1ccccc1OC | inactive
31 | Oc1ccc(O)c2c(O)cccc12 | inactive
32 | CCCCCCCCCCCCCCC1CO1 (stereo not given) | inactive
33 | O=S1(=O)N=C(O)c2ccccc21 | inactive
34 | COc1cc(C(C)(C)C)c(O)c(C(C)(C)C)c1 | inactive
35 | CN1CCC(=C2c3ccccc3CCc3sccc32)CC1 | inactive
36 | Oc1ccc(Sc2ccc(O)cc2)cc1 | inactive
37 | CC(C)(C)c1cc(CCC(=O)OCC(COC(=O)CCc2cc(C(C)(C)C)c(O)c(C(C)(C)C)c2)(COC(=O)CCc2cc(C(C)(C)C)c(O)c(C(C)(C)C)c2)COC(=O)CCc2cc(C(C)(C)C)c(O)c(C(C)(C)C)c2)cc(C(C)(C)C)c1O | inactive
38 | CCOc1cc(OCC)c(C(=O)CCC(=O)O)cc1OCC | inactive
39 | CN(C(=O)CCCOc1ccc2[nH]c(=O)ccc2c1)C1CCCCC1 | inactive
40 | CCCCCCCCCC=O | inactive
